Cell viability and kynurenine production data for 18 compounds are collected here from the supplement of paper PMC13094657.

Experiment [1] deals with MDA-MB-231. The experiment in a line: cell viability relative to vehicle unstimulated control (fraction); higher = more viable cells. The conditions noted are these: pre-treatment time: 18 h then 24 h IFNg/TNF.
Experiment [2] has as its system MDA-MB-231. The experiment in a line: kynurenine production, fold change vs DMSO IFNg/TNF control; higher = more kynurenine produced (less inhibition). The conditions noted are these: pre-treatment time: 18 h then 24 h IFNg/TNF. In a few lines: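 In 96-well plates, MDA-MB-231 cells (7 × 10^4/well) were given 24 h to settle, pre-treated for 18 h with each natural product in 0.1% DMSO, and stimulated for 24 h with IFNγ (1 U/ml) and TNF (6.25 ng/ml) at 37°C. Supernatants were processed with trichloroacetic acid and p-dimethylaminobenzaldehyde and read at 492 nm against 0–100 μM standards. In the first screening round, kynurenine production, as fold change over same-plate cytokine-stimulated vehicle wells, was averaged over duplicate plates.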

± gives the standard deviation of the averaged measurements.
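For cell viability relative to vehicle unstimulated control in this document: viability of the cells left after supernatant collection, read with Deep Blue dye added for 4 h, as absorbance at 570 nm minus 600 nm.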

For `CC(C)=CCC[C@H](C(=O)O)[C@H]1CC[C@]2(C)C3=C(CC[C@@]12C)[C@@]1(C)CCC(=O)C(C)(C)[C@H]1CC3` [β-Elemonic acid] (compound dose: 10 uM), the cell viability in experiment [1] came out at 1.03 ± 0.034. Further, the kynurenine production in experiment [2] came to 1.161 ± 0.0012.

`C=C[C@H]1[C@H](O[C@@H]2O[C@H](CO)[C@@H](O)[C@H](O)[C@H]2O)OC=C2C(=O)OCC[C@H]21` [Sweroside] (compound dose: 10 uM): the cell viability in experiment [1] came out at 0.996 ± 0.063. The kynurenine production in experiment [2] amounted to 0.832 ± 0.17.

As to `C/C=C(/C)C(=O)O[C@H]1[C@@H]2[C@H](C)C(=O)O[C@@H]2C[C@@H](C)[C@@H]2C=CC(=O)[C@]21C` [Brevilin A] (compound dose: 10 uM), in experiment [1], the cell viability worked out at 0.75 ± 0.035. The kynurenine production in experiment [2] came out at 0.132 ± 0.017.

`COc1cc2c(cc1OC)-c1c(OC)c(OC)cc3c1[C@H](C2)N(C)CC3` [(S)-Glaucine (commercial standard)]: in experiment [1], the cell viability is 1.07 ± 0.065. Further, in experiment [2], the kynurenine production is 0.852 ± 0.067.

As for `O=C(/C=C/c1ccccc1)OC[C@H]1O[C@@H](O[C@@H]2OC=C[C@H]3[C@H](O)[C@@H]4O[C@]4(CO)[C@@H]23)[C@H](O)[C@@H](O)[C@@H]1O` [Picroside I] (compound dose: 10 uM), the cell viability in experiment [1] was determined as 0.9642 ± 0.0044. In addition, the kynurenine production in experiment [2] is 0.923 ± 0.05.

Regarding `C=C(C)C(=O)O[C@H]1[C@@H]2[C@H](C)C(=O)O[C@@H]2C[C@@H](C)[C@@H]2C=CC(=O)[C@]21C` [Arnicolide D] (compound dose: 10 uM), in experiment [1], the cell viability worked out at 0.784 ± 0.08. Besides, the kynurenine production in experiment [2] amounted to 0.153 ± 0.067.

Consider `O=C1C=C2C=C[C@@H]3C[C@@]2(O1)[C@H]1CCCCN31` [Securinine] (compound dose: 10 uM), for which the cell viability in experiment [1] is 0.89. The kynurenine production in experiment [2] is 0.213 ± 0.096.

For the compound `COc1ccc(CC2c3cc(OC)c(OC)cc3CCN2C)cc1OC` (stereo unspecified) [Laudanosine] (compound dose: 10 uM), the cell viability in experiment [1] amounted to 1.02 ± 0.043. Besides, the kynurenine production in experiment [2] is 0.52 ± 0.037.

As for `CN1[C@@H]2CC[C@H]1C[C@H](O)C2` [Pseudotropine] (compound dose: 10 uM), the cell viability in experiment [1] amounted to 1.052 ± 0.0024. Moreover, the kynurenine production in experiment [2] is 1.14 ± 0.4.

Consider `CC(C)[C@]12O[C@H]1[C@@H]1O[C@]13[C@]1(O[C@H]1C[C@H]1C4=C(CC[C@@]13C)C(=O)OC4)[C@@H]2O` [Triptolide] (compound dose: 10 uM), for which, in experiment [1], the cell viability came out at 0.64 ± 0.034. The kynurenine production in experiment [2] amounted to 0.152 ± 0.021.

Consider `CC(=O)OC(C)(C)/C=C/C(=O)[C@](C)(O)[C@H]1[C@H](O)C[C@@]2(C)[C@@H]3CC=C4[C@@H](C=C(O)C(=O)C4(C)C)[C@]3(C)C(=O)C[C@]12C` [Cucurbitacin E] (compound dose: 10 uM), for which the cell viability in experiment [1] turned out to be 0.52 ± 0.0012. For the same compound, the kynurenine production in experiment [2] came to 0.19 ± 0.034.

As to `CO[C@H]1CCN2[C@@H]3C=CC4=CC(=O)O[C@]4(C3)[C@@H]2C1` [Securitinine] (compound dose: 10 uM), in experiment [1], the cell viability was 0.983 ± 0.035. Besides, the kynurenine production in experiment [2] was determined as 0.734 ± 0.084.

`C=C1CCC2C(/C=C(\C)C(=O)C3(OC(C)=O)CC(C)C(OC(=O)c4ccccc4)C3C1OC(C)=O)C2(C)C` (stereo unspecified) [Euphorbia factor L3] (compound dose: 10 uM): the cell viability in experiment [1] worked out at 1.05 ± 0.019. Besides, the kynurenine production in experiment [2] was determined as 0.89 ± 0.11.

For the compound `C/C=C(\C)C(=O)N[C@@H](c1ccccc1)[C@@H](O)C(=O)O[C@H]1C[C@@]2(O)[C@@H](OC(=O)c3ccccc3)[C@@H]3[C@]4(OC(C)=O)CO[C@@H]4C[C@H](O)[C@@]3(C)C(=O)[C@H](OC(C)=O)C(=C1C)C2(C)C` [Cephalomannine] (compound dose: 10 uM), the cell viability in experiment [1] is 0.738 ± 0.071. The kynurenine production in experiment [2] worked out at 0.267 ± 0.06.

As to `CN1[C@@H]2CC(O)C[C@H]1[C@@H]1O[C@@H]12` (stereo partly specified) [Scopine] (compound dose: 10 uM), the cell viability in experiment [1] amounted to 1. Besides, the kynurenine production in experiment [2] stood at 0.798 ± 0.03.

With `C=C1CC[C@H]2[C@@H](/C=C(\C)C(=O)[C@@]3(OC(C)=O)C[C@H](C)[C@H](OC(=O)c4ccccc4)[C@@H]3[C@H]1OC(C)=O)C2(C)C` [5,15-Diacetyl-3-benzoyllathyrol] (compound dose: 10 uM), the cell viability in experiment [1] came to 1.031 ± 0.01. For the same compound, the kynurenine production in experiment [2] is 0.94 ± 0.14.

Take `CC(=O)OC12COC1CC(O)C1(C)C(=O)C(O)C3=C(C)C(O)CC(O)(C(OC(=O)c4ccccc4)C21)C3(C)C` (stereo unspecified) [10-Deacetylbaccatin III] (compound dose: 10 uM): the cell viability in experiment [1] came out at 0.999 ± 0.017. The kynurenine production in experiment [2] was 0.849 ± 0.18.

With `C[C@@H]1CC[C@@]2(OC1)O[C@H]1[C@@H](O)[C@H]3[C@@H]4CC[C@H]5C[C@@H](O[C@@H]6O[C@H](CO)[C@H](O[C@@H]7O[C@H](CO)[C@@H](O)[C@H](O[C@@H]8OC[C@@H](O)[C@H](O)[C@H]8O)[C@H]7O[C@@H]7O[C@H](CO)[C@H](O)[C@H](O[C@@H]8O[C@H](CO)[C@@H](O)[C@H](O)[C@H]8O)[C@H]7O)[C@H](O)[C@H]6O)[C@H](O)C[C@]5(C)[C@H]4CC[C@]3(C)[C@H]1[C@@H]2C` [Digitonin] (compound dose: 10 uM), the cell viability in experiment [1] was 0.694 ± 0.021. Besides, the kynurenine production in experiment [2] is 0.617 ± 0.019.
